Experimental findings from PubChem BioAssay (Tox21) are described below.

Test [1] is described as follows: qHTS assay to identify small molecule antagonists of the retinoid-related orphan receptor gamma (ROR-gamma) signaling pathway - cell viability counter screen (AID 1159520). Further: on the % scale 0 is the no-effect control and ±100 the full control effect; nearly all actives have a fitted effect of over 50% in size. A digest of the protocol: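 Cytotoxicity was read from cellular ATP (CellTiter-Glo luminescence) after 16 hr at 37 C with 1 uM doxycycline induction. The inducer was added 2 hr after compound transfer to Tet-on ROR gamma CHO cells.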
(Quantitative high-throughput screening tests each substance at several concentrations.)

Test [2] concerns the target Nuclear receptor ROR-gamma (Homo sapiens) (UniProt P51449). In words: qHTS assay to identify small molecule antagonists of the retinoid-related orphan receptor gamma (ROR-gamma) signaling pathway (AID 1159521; further: top concentration of the series differs between compounds; on the % scale 0 is the no-effect control and ±100 the full control effect; nearly all actives have a fitted effect of over 50% in size). In outline: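 Luminescence readout (ONE-Glo, 30 min RT) after 16 h doxycycline induction; loss of signal scored as antagonism. CHO cells with TET-inducible RORγ and RORE-LUC reporter; compounds added 2 h before 1 uM final doxycycline.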

Test [3] in a line: qHTS assay to identify small molecule agonists of the AP-1 signaling pathway - cell viability counter screen (AID 1159525; calls by dose curve; further: nearly all actives have a fitted effect of over 55% in size). A digest of the protocol: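 Luminescent ATP readout (Cell Titer Glo, 30 min RT), normalised to DMSO and tetra n-octyl ammonium bromide controls. Cells were ME-180 AP-1-bla in 0.5% dialyzed FBS Opti-MEM, with a 5 h, 37 °C compound exposure.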
Test [4] in a line: qHTS assay to identify small molecule agonists of the AP-1 signaling pathway (AID 1159526; calls by dose curve; further: on the % scale 0 is the no-effect control and ±100 the full control effect).
Test [5] has as its target Retinoic acid receptor RXR-alpha (Homo sapiens) (UniProt P19793). In words: qHTS assay to identify small molecule agonists of the RXR signaling pathway (AID 1159527; calls by dose curve; further: nearly all actives have a fitted effect of over 35% in size; further: potency means the concentration at half of the fitted maximal effect; on activation: on the % scale 0 is the no-effect control and ±100 the full control effect). In outline:
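Agonist mode; 9-cis retinoic acid positive control. HEK 293T UAS-bla reporter cells, 2% charcoal-stripped FBS, 16 hr compound exposure at 37 C/5% CO2. LiveBLAzer B/G FRET substrate 2 hr RT; ex 405, em 460/530 nm.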

Test [6] is described as follows: qHTS assay to identify small molecule agonists of the RXR signaling pathway - cell viability counter screen (AID 1159529). Further: series mostly up to about 77 µM; on the % scale 0 is the no-effect control and ±100 the full control effect; nearly all actives have a fitted effect of over 50% in size. In outline:
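Luminescence from CellTiter-Glo (30 min, RT) measured viability in the same wells as the beta-lactamase reporter readout. Cells: GeneBLAzer RXR-alpha HEK 293T, 2% charcoal-stripped FBS. Compound exposure 16 hr, 37 C.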

The structures appear in SMILES notation. Inconclusive results are not listed. Unmarked numbers belong to inactive results. Active and inactive are the calls of the source. Unless noted, the call rests on the fitted dose curve; in most records, active means well fitted curve in the direction sought with a large enough effect in the repeat runs; inconclusive means weak or mixed curves; inactive means no such curve, though single readings can be large; an effect the other way counts as inactive or inconclusive.

Retinoic acid receptor RXR-alpha (Homo sapiens), sequence (P19793 whole entry, looked up): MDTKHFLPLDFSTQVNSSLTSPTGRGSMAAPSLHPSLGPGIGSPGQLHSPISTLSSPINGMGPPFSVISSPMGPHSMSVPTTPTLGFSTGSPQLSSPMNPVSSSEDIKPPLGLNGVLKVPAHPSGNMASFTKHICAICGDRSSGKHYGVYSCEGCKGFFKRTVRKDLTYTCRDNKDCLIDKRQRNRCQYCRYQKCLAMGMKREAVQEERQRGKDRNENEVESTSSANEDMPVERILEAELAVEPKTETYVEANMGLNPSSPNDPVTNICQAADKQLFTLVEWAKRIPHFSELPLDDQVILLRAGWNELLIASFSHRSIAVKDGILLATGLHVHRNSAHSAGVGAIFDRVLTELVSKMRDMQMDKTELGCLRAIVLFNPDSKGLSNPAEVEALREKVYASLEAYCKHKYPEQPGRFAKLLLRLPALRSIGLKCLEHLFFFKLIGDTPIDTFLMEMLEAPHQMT

`Clc1nc2ccccc2s1`: the Potency entry in test [1], in test [2], in test [3], in test [4], in test [5] and in test [6] was “inactive” in each case.

On to `CC(C)=CCCC(C)CCOC(=O)C(C)C` (stereo not drawn), for which the Potency entry in test [1], in test [2], in test [3], in test [4], in test [5] and in test [6] was “inactive” in each case.

Take `Cc1cccc(C)n1`: the Potency entry in test [1], in test [2], in test [3], in test [4], in test [5] and in test [6] was “inactive” in each case.

`O=C[C@H](O)[C@H](O)[C@H](O)CO`: the Potency result in test [1], in test [2], in test [3], in test [4], in test [5] and in test [6] was “inactive” each time.

On to `COc1ccc(C#N)cc1`, for which the Potency result in test [1], in test [2], in test [3], in test [4], in test [5] and in test [6] was “inactive” in each case.

In the case of `CCc1c(Br)c(Br)c(Br)c(Br)c1Br`, the Potency result in test [1], in test [2], in test [3], in test [4] and in test [6] was “inactive” in each case. For the same molecule, in test [5], the Potency is 38.9 µM (active).

Consider `CCc1ccc(C)nc1`, for which the Potency entry in test [1], in test [2], in test [3], in test [4], in test [5] and in test [6] was “inactive” in each case.

In the case of `OCCN1CN(CCO)CN(CCO)C1`, the Potency result in test [1], in test [2], in test [3], in test [4], in test [5] and in test [6] was “inactive” in each case.

With `CC1(C)COCN1`, the Potency entry in test [1], in test [2], in test [3], in test [4], in test [5] and in test [6] was “inactive” throughout.

Regarding `CCOCN(C(=O)CS(=O)(=O)O)c1c(C)cccc1CC`, the Potency entry in test [1], in test [2], in test [3], in test [4], in test [5] and in test [6] was “inactive” in each case.

For the molecule `CCc1c(C(=O)O)c(=O)cnn1-c1ccc(Cl)cc1`, the Potency result in test [1], in test [2], in test [3], in test [4], in test [5] and in test [6] was “inactive” each time.

Consider `OCCCS`, for which the Potency result in test [1], in test [2], in test [3], in test [4], in test [5] and in test [6] was “inactive” in each case.

On to `Clc1cc(Cl)c(-c2c(Cl)c(Cl)cc(Cl)c2Cl)cc1Cl`, for which the Potency entry in test [1], in test [2], in test [3], in test [4], in test [5] and in test [6] was “inactive” each time.

With `C#CC(O)CCC` (stereo not drawn), the Potency entry in test [1], in test [2], in test [3], in test [4], in test [5] and in test [6] was “inactive” in each case.

For the molecule `CC(C)(C)c1cc(CCC(=O)NCCCCCCNC(=O)CCc2cc(C(C)(C)C)c(O)c(C(C)(C)C)c2)cc(C(C)(C)C)c1O`, the Potency entry in test [1], in test [2], in test [3], in test [4], in test [5] and in test [6] was “inactive” in each case.

As to `CCCCCCCCCCc1ccccc1`, the Potency entry in test [1], in test [2], in test [3], in test [4], in test [5] and in test [6] was “inactive” each time.

With `CCCCN(C)C`, the Potency result in test [1], in test [2], in test [3], in test [4], in test [5] and in test [6] was “inactive” each time.

Regarding `CC(C)(C)c1n[nH]c(=O)n(N)c1=O`, the Potency entry in test [1], in test [2], in test [3], in test [4], in test [5] and in test [6] was “inactive” each time.

Take `CCCCCCCC(OC)OC`: the Potency result in test [1], in test [2], in test [3], in test [4], in test [5] and in test [6] was “inactive” throughout.

`CC(=O)O[C@@H]1C[C@@H]2CC[C@@]1(C)C2(C)C`: the Potency entry in test [1], in test [2], in test [3], in test [4], in test [5] and in test [6] was “inactive” throughout.

For the molecule `O=C=NCc1cccc(CN=C=O)c1`, in test [1], the activity, negative = cytotoxicity was 5.39% [at 19 µM]. Also, the activity change, negative = inhibition in test [2] was -2.4% [at 19 µM]. In addition, in test [3], the viability change, negative = cytotoxic was -10.1% [at 15.8 µM]. For the same molecule, the activation is -14% [at 15.8 µM] in test [4] and -0.945% [at 15.8 µM] in test [5]. Further, the activity change, negative = cytotoxicity in test [6] is -2.82% [at 15.8 µM].

Take `Cc1cccc(N(C)C)c1`: the Potency entry in test [1], in test [2], in test [3], in test [4], in test [5] and in test [6] was “inactive” in each case.

Take `CCC1CCCCC1`: the Potency result in test [1], in test [2], in test [3], in test [4], in test [5] and in test [6] was “inactive” in each case.

As to `CC1CCCCC1`, the Potency entry in test [1], in test [2], in test [3], in test [4], in test [5] and in test [6] was “inactive” in each case.

`Oc1cc2ccccc2cc1O`: the Potency result in test [1], in test [2], in test [3], in test [4], in test [5] and in test [6] was “inactive” throughout.

Consider `CC(=O)OC1CCCCC1`, for which the Potency result in test [1], in test [2], in test [3], in test [4], in test [5] and in test [6] was “inactive” throughout.

In the case of `CC(=O)C=O`, the Potency entry in test [1], in test [2], in test [3], in test [4], in test [5] and in test [6] was “inactive” in each case.

`C/C=C/c1ccc(OC)c(OC)c1`: the Potency entry in test [1], in test [2], in test [3], in test [4], in test [5] and in test [6] was “inactive” each time.
